AmpC inh no detg: AmpC beta-lactamase inhibition without detergent; Potency, µM (doses to about 57.1 µM), most hits filed as inhibitors; AID 485341; 0.52% of 330,000 active; P00811; AmpC nitrocefin hydrolysis, absorbance 480 nm, 0.0001% Triton; note: nearly all actives have a fitted effect of over 20% in size
Target sequence (P00811 whole entry, looked up): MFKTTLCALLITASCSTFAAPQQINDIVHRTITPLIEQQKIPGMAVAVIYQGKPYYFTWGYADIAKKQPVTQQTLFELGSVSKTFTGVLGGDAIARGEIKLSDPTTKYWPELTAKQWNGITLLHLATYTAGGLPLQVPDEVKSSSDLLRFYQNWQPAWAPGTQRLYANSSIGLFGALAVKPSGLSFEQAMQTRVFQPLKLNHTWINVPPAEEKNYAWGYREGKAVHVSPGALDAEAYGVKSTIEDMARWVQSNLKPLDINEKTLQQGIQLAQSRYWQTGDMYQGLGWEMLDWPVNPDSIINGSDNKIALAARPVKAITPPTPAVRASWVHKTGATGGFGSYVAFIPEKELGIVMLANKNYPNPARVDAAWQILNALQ
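AmpC (5.3 nM in the dispensed reagent) in 20 mM phosphate pH 7.0 with 0.01% (detergent screen) or 0.0001% Triton X-100 was preincubated with compounds for 15 min at room temperature. Nitrocefin was then added from an 800 uM solution, and hydrolysis was followed at 480 nm.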
AmpC detergent: blocks E. coli AmpC beta-lactamase in detergent assay. P00811. AmpC hydrolysis of nitrocefin, absorbance 480 nm, 0.01% Triton. Potency, µM (top dose mostly 114 µM), usual class: inhibitors. 0.041% of 370,000 active; note: nearly all actives have a fitted effect of over 25% in size
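AmpC (5.3 nM in the dispensed reagent) in 20 mM phosphate pH 7.0 with 0.01% (detergent screen) or 0.0001% Triton X-100 was preincubated with compounds for 15 min at room temperature. Nitrocefin was then added from an 800 uM solution, and hydrolysis was followed at 480 nm.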
Sm TGR inh: blocks Schistosoma mansoni thioredoxin glutathione reductase | Potency, µM (doses to about 114 µM), actives largely listed as inhibitors | 3% of 360,000 active | purified TGR, DTNB reduction, TNB absorbance 405 nm; note: nearly all actives have a fitted effect of over 60% in size
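Kinetic colorimetric format: TGR-catalysed, NADPH-driven DTNB reduction monitored via TNB absorbance. Enzyme dispensed at 20 nM; compound exposure 15 min at room temperature before reaction start.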
Hits are given with their value; - = inactive; ? = inconclusive; . = no result shown; [ ] = dose if it differs, or a comment. A selection: hits, their analogues and other compounds. The true share with any hit is near 3.3%. Calls come from the whole dose curve; as a rule, active = well fitted curve in the direction sought with a large enough effect; inconclusive = small, poorly fitted or top-dose-only effect, or another doubt; inactive = no such curve, though single readings can be large; an effect the other way counts as inactive or inconclusive.

SMILES	AmpC inh no detg	AmpC detergent	Sm TGR inh
Cc1ccc(C)c(C(=O)CN2C(=O)c3ccccc3C2=O)c1	-	-	-
CN1C(=O)C(=Cc2ccc(N3CCOCC3)o2)C(=O)N(C)C1=S	-	-	-
Cc1c(C(=O)NNC(=S)NCc2ccc(Cl)cc2)oc2ccccc12	-	-	-
COc1ccc(C(=O)Nc2ccc(Cl)cc2C(=O)NCc2ccco2)cc1OC	-	-	-
Cc1ccc(C)c(S(=O)(=O)/N=C2\C=C(NS(=O)(=O)c3ccccc3)C(=O)c3ccccc32)c1	-	-	?
CCOC(=O)CNC(=O)c1cc2c(=O)oc3ccccc3c2s1	.	?	-
Cc1ccc(-c2nc(CS(=O)CC(=O)NCCN3CCOCC3)c(C)o2)cc1 (configuration not stated)	-	?	-
COc1ccc(-c2ccc(CCC(=O)O)o2)cc1	-	-	2.8µM
CN(C)C(CNC(=O)C1CCCN1C(=O)c1cccs1)c1ccccc1 (configuration not stated)	-	.	.
CC(OC(=O)/C=C/c1cccs1)C(=O)NC1CCCCC1C (configuration not stated)	-	-	?
N#CC1(C#N)CC(C=O)=C(N)C1(C#N)CC(=O)C12CC3CC(CC(C3)C1)C2 (configuration not stated)	16µM	-	40µM
CC(=O)n1cc(CO)c2ccccc21	-	-	-
O=[N+]([O-])c1cc(-c2nc(-c3ccccn3)no2)ccc1NCc1ccccc1	.	-	-
O=[N+]([O-])c1nn(-c2ccc3c(c2)OCCO3)n(O)c1=Nc1ccc(Cl)cc1	-	-	35µM
O=C(NCCCN1CCOCC1)c1cc(S(=O)(=O)N2CCOCC2)ccc1Cl	-	.	.
Cc1ccn2c(NC3CCCC3)c(-c3cccs3)nc2c1	?	-	20µM
COc1ccc(N2C(=O)CC(N3CCN(c4cccc(Cl)c4)CC3)C2=O)cc1 (configuration not stated)	-	-	-
CCOC(=O)c1ccccc1NC(=O)/C=C/C(=O)O	-	-	?
CCn1c(C(=O)N2CCC(C(=O)N3CCN(c4ccc(OC)cc4)CC3)CC2)cc2sccc21	.	?	-
Cc1cccc(N2C(=O)CC(N3CCOCC3)C2=O)c1 (configuration not stated)	-	?	50µM
Cc1ccc(NC(=S)NC(C)(C)C)c([N+](=O)[O-])c1	-	-	-
CN(CC(=O)OCC(=O)NCC(F)(F)F)S(=O)(=O)c1ccc(Cl)cc1	-	-	-
O=C(O)/C=C\C(=O)NCc1ccccc1	-	-	-
COc1ccc(C2C=C(c3ccccc3)Nc3nc(NS(=O)(=O)c4ccc(C)cc4)nn32)cc1 (configuration not stated)	.	-	-
CN(C)S(=O)(=O)c1ccc(Cl)c(NC(=O)COC(=O)/C=C/c2ccco2)c1	-	-	35µM
SMILES	AmpC inh no detg	AmpC detergent	Sm TGR inh
COc1cc(/C=N\NC(=O)CN2CCOCC2)ccc1OCC(=O)Nc1ccc(C)c(C)c1	-	-	89.1µM
Cc1cccc(C(=O)NNC(=O)/C=C/C(=O)O)c1	-	-	?
CCc1c(C)c(C#N)c2nc3ccccc3n2c1NCCOC	-	-	40µM
O=C(NCC(=O)N(Cc1cccs1)C(C(=O)NC1CCCC1)c1cccnc1)c1ccco1 (configuration not stated)	-	?	?
CCc1ccc(C(=O)COC(=O)C2=NN(c3ccccc3)C(=O)CC2)cc1	-	.	.
O=C1NC(=S)N(c2ccc(Cl)cc2)C(=O)/C1=C/N1CCN(C(=O)c2ccco2)CC1	-	-	?
COc1ccc(C(=O)CCNc2cccc(Cl)c2)cc1	-	-	44.7µM
O=C(CN1CCOc2ccccc21)NCc1ccco1	-	-	50µM
Cc1ccc(-c2onc3ccc(C=O)cc23)cc1	-	-	44.7µM
CCC1S/C(=N/N=C/c2ccco2)N(Cc2ccccc2C)C1=O (configuration not stated)	-	-	40µM
CC1(NC(=O)CC(c2ccccc2)(c2ccccc2)c2ccccc2)CCN(Cc2ccc(-c3ccccc3)cc2)C1=O (configuration not stated)	-	.	.
C(=N\Nc1ccccc1)/c1ccc(N2CCOCC2)cc1	-	-	-
COc1ccccc1NC(=O)c1sc2nc(-c3ccco3)ccc2c1N	-	-	?
CC1CCC(N2CCN(C(=O)c3ccccc3F)CC2)CC1 (configuration not stated)	-	-	-
O=C1ON=C(c2ccc(Cl)cc2)/C1=C/c1ccc(O)cc1	-	-	22µM
COc1ccc(OCCCN2CCCCCC2)cc1	-	-	-
Cc1ccc(N(CC(=O)N/N=C/c2ccco2)S(=O)(=O)c2ccccc2)cc1	-	-	25µM
O=C(NCCc1nnc2ccc(NCCCN3CCOCC3)nn12)c1ccccc1	-	-	-
CCOC(=O)/C=C1\SCC(=O)N1CC(=O)NC(C)c1ccccc1 (configuration not stated)	-	-	-
COc1ccc(Cn2c(SC)nc3ccccc32)cc1[N+](=O)[O-]	-	-	-
Cc1ccc(S(=O)(=O)N2CCOC2C(Cl)(Cl)Cl)cc1 (configuration not stated)	-	-	-
COC(=O)c1ccc(Cl)cc1N(Cc1c(F)cccc1Cl)S(C)(=O)=O	-	-	-
O=c1[nH]c(=O)n(Cc2ccco2)c(O)c1/C=N/N1CCCCCC1	-	-	-
Cc1ccc(C(=O)NCC(=O)OCc2cc(=O)n3ccsc3n2)cc1	.	-	-
N#Cc1nc(COc2ccccc2)oc1NCCCn1ccnc1	-	-	-
SMILES	AmpC inh no detg	AmpC detergent	Sm TGR inh
CCOc1cc(CNc2cccc3[nH]c(C)nc23)ccc1OC	-	?	-
Cc1ccccc1NC(=S)NC(=O)/C=C/c1ccco1	5.62µM	-	6.31µM
C=CCC(Nc1ccccc1)C12C=CC(O1)C(C(=O)OC)=C2C(=O)OC (configuration not stated)	-	-	6.3µM
COC(=O)N1C(=O)[C@@](c2ccccc2)(C2CCCCC2)N1C(=O)OC	-	-	12.6µM
Cc1ccccc1Oc1nc2c(c(=O)n(C)c(=O)n2C)n1Cc1ccc(Br)cc1	.	-	-
Cc1ccc2cc(CN(CC3CCCO3)S(=O)(=O)c3ccccc3)c3nnnn3c2c1 (configuration not stated)	-	?	-
CCCN1C(C(=O)c2ccccc2)=C(OC(=O)COc2ccccc2)c2ccccc2S1(=O)=O	.	-	11.2µM
Cc1ccc(C(=O)Nc2ncc3c(n2)CC(c2ccco2)CC3=O)cc1 (configuration not stated)	-	-	?
Cc1ccc(N2C(=O)/C(=C/c3ccc(CN(CCC#N)S(C)(=O)=O)o3)C(=O)NC2=S)cc1C	-	-	3.2µM
C=CCNC(=S)Nc1ccc(C)cc1[N+](=O)[O-]	-[2.29 µM]	-	40µM
COc1ccccc1CN(C)C(=O)c1sccc1-c1ccccc1	-	-	-
CC(=O)Nc1ccc(OCc2ccc3c(c2)OCO3)cc1	-	-	-
CCOC(=O)c1cc(-c2ccc(C)o2)nn1CCC#N	-	-	17.8µM
